Outcome data for seven molecules are collected here from PubChem BioAssay (EPA / NIEHS).

Results filed as inconclusive are left out. Calls of active or inactive are those of the source. How the source made its calls: active means hit-call score of the fitted dose curve at least 0.9, where 1 is the maximum; inconclusive means response in the unintended direction; inactive means score below 0.9.

Assay [1] has as its target human FYN Proto-Oncogene, Src family Tyrosine Kinase (Fyn), FYN (gene 2534) (UniProt P06241). Kind of assay: NVS_ENZ_hFyn: NovaScreen (NVS) Enzymatic Assay for human FYN Proto-Oncogene, Src family Tyrosine Kinase (Fyn) (AID 2283161). The protocol: NVS_ENZ_hFyn is a biochemical, single-readout assay that uses extracted gene-proteins in a cell-free assay. Measurements were taken 1 hour after chemical dosing in a 384-well plate.NVS_ENZ_hFyn is one of one assay component(s) measured or calculated from the NVS_ENZ_hFyn assay. It is designed to make measurements of enzyme activity, a form of enzyme reporter, as detected with fluorescence intensity signals by Fluorescence and electrophoretic mobility shift technology.Data from the assay component NVS_ENZ_hFyn was analyzed into 1 assay endpoint. This assay endpoint, NVS_ENZ_hFyn, was analyzed in the positive analysis fitting direction relative to DMSO as the negative control and baseline of activity. Using a type of enzyme reporter, loss-of-signal activity can be used to understand changes in the enzymatic activity as they relate to the gene FYN. Furthermore, this assay endpoint can be referred to as a primary readout, because this assay has produced multiple assay endpoints where this one serves a enzymatic activity function. To generalize the intended target to other relatable targets, this assay endpoint is annotated to the kinase intended target family, where the subfamily is non-receptor tyrosine kinase. […]

In assay [2] the target is Histone deacetylase 3 (Homo sapiens) (UniProt O15379). Kind of assay: NVS_ENZ_hHDAC3: NovaScreen (NVS) Enzymatic Assay for human Histone Deacetylase 3 (HDAC3) (AID 2283163). The gist of the method: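 Cell-free enzyme format: loss of fluorescent product after mobility-shift separation, 1 h incubation, recombinant human HDAC3. Single 25 uM duplicate screen first, then concentration series to a 50 uM top for hits; DMSO as baseline.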

For assay [3], the target named is human IkappaB Kinase alpha (IKKa), CHUK (gene 1147) (UniProt O15111). Briefly: NVS_ENZ_hIKKa: NovaScreen (NVS) Enzymatic Assay for human IkappaB Kinase alpha (IKKa) (AID 2283167). The gist of the method: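 Compounds first run in duplicate at 25 uM, those meeting threshold (e.g. 30% inhibition) retested to maximum 50 uM. Enzyme activity of recombinant IKKa measured by fluorescence with electrophoretic mobility shift separation, 1 hour post-dosing, DMSO baseline.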

For assay [4], the target named is human Insulin Receptor (InsR), INSR (gene 3643) (UniProt P06213). Kind of assay: NVS_ENZ_hInsR: NovaScreen (NVS) Enzymatic Assay for human Insulin Receptor (InsR) (AID 2283168). The gist of the method: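 Cell-free enzyme assay read 1 h post-dose by fluorescence after substrate/product mobility-shift separation. Duplicate 25 uM primary screen, then singleton concentration-response up to 50 uM for compounds passing threshold; loss of signal vs DMSO.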

Assay [5] deals with human LYN Proto-Oncogene, Src family Tyrosine Kinase (LynA), LYN (gene 4067) (UniProt P07948). Briefly: NVS_ENZ_hLynA: NovaScreen (NVS) Enzymatic Assay for human LYN Proto-Oncogene, Src family Tyrosine Kinase (LynA) (AID 2283173). The gist of the method: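 Recombinant kinase with fluorescent substrate; product separated from substrate by electrophoretic mobility shift and read 1 h after dosing. Duplicate screen at 25 uM, then concentration-response up to 50 uM; activity scored as signal loss against DMSO.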

Assay [6] deals with human c-Jun N-terminal Kinases (JNK2), MAPK9 (gene 5601) (UniProt P45984). Kind of assay: NVS_ENZ_hJNK2: NovaScreen (NVS) Enzymatic Assay for human c-Jun N-terminal Kinases (JNK2) (AID 2283171). An outline of the steps: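 Chemicals first tested in duplicate at 25 uM, then in singleton concentration series up to 50 uM, against extracted JNK2 enzyme. Activity loss read by fluorescence with mobility-shift separation 1 h post-dose; DMSO baseline.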

Assay [7] has as its target Mitogen-activated protein kinase 3 (Homo sapiens) (UniProt P27361). Kind of assay: NVS_ENZ_hMAPK3: NovaScreen (NVS) Enzymatic Assay for human Mitogen-Activated Protein Kinase 3 (MAPK 3) (AID 2283177). The gist of the method: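 Chemicals were first tested in duplicate at 25 uM, with hits re-run as concentration series (max 50 uM). Recombinant enzyme activity, measured 1 h post-dose in a cell-free format, was read by fluorescence/mobility shift relative to DMSO.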

Chain of human c-Jun N-terminal Kinases (JNK2), MAPK9 (gene 5601) (P45984 whole entry, looked up): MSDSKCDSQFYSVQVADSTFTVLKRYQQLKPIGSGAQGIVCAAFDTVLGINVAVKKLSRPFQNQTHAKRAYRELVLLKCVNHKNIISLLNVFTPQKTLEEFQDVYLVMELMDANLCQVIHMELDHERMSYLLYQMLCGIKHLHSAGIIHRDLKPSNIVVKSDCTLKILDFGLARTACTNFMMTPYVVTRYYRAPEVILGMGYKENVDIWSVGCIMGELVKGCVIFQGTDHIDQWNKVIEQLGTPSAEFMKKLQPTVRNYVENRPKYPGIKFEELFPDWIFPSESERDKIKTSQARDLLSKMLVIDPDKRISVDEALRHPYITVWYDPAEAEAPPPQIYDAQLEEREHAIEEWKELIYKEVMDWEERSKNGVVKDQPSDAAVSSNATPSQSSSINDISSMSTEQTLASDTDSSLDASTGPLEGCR
Chain of Mitogen-activated protein kinase 3 (Homo sapiens) (P27361 whole entry, looked up): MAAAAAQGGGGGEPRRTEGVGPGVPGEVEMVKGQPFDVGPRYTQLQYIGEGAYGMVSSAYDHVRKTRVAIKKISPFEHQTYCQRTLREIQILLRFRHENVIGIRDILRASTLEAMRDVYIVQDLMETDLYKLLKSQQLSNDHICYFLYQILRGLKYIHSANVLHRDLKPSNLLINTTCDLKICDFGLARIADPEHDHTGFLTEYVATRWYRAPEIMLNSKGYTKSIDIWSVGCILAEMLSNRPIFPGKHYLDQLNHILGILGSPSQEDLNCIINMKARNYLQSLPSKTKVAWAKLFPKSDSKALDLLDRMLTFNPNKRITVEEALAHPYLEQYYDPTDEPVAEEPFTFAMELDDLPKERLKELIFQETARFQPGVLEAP
Chain of human IkappaB Kinase alpha (IKKa), CHUK (gene 1147) (O15111 whole entry, looked up): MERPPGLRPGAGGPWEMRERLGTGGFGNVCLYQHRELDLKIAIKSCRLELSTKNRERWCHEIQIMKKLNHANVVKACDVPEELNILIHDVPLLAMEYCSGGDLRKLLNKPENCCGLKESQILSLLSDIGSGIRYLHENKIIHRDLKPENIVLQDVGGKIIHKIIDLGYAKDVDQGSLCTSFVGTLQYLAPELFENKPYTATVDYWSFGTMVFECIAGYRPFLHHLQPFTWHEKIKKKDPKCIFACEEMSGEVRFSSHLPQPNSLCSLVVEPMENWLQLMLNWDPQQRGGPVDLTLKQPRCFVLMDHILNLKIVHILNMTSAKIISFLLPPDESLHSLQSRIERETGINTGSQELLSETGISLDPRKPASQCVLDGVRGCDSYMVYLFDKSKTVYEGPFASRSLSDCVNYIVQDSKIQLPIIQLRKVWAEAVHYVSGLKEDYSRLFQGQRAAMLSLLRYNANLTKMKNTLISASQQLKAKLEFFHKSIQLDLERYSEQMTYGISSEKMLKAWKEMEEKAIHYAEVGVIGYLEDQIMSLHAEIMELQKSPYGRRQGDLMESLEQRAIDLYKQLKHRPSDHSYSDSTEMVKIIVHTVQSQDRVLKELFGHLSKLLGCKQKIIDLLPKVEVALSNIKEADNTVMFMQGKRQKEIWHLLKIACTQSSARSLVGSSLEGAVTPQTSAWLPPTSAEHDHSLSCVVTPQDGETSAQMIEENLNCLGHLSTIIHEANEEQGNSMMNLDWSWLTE
Chain of human Insulin Receptor (InsR), INSR (gene 3643) (P06213 whole entry, looked up): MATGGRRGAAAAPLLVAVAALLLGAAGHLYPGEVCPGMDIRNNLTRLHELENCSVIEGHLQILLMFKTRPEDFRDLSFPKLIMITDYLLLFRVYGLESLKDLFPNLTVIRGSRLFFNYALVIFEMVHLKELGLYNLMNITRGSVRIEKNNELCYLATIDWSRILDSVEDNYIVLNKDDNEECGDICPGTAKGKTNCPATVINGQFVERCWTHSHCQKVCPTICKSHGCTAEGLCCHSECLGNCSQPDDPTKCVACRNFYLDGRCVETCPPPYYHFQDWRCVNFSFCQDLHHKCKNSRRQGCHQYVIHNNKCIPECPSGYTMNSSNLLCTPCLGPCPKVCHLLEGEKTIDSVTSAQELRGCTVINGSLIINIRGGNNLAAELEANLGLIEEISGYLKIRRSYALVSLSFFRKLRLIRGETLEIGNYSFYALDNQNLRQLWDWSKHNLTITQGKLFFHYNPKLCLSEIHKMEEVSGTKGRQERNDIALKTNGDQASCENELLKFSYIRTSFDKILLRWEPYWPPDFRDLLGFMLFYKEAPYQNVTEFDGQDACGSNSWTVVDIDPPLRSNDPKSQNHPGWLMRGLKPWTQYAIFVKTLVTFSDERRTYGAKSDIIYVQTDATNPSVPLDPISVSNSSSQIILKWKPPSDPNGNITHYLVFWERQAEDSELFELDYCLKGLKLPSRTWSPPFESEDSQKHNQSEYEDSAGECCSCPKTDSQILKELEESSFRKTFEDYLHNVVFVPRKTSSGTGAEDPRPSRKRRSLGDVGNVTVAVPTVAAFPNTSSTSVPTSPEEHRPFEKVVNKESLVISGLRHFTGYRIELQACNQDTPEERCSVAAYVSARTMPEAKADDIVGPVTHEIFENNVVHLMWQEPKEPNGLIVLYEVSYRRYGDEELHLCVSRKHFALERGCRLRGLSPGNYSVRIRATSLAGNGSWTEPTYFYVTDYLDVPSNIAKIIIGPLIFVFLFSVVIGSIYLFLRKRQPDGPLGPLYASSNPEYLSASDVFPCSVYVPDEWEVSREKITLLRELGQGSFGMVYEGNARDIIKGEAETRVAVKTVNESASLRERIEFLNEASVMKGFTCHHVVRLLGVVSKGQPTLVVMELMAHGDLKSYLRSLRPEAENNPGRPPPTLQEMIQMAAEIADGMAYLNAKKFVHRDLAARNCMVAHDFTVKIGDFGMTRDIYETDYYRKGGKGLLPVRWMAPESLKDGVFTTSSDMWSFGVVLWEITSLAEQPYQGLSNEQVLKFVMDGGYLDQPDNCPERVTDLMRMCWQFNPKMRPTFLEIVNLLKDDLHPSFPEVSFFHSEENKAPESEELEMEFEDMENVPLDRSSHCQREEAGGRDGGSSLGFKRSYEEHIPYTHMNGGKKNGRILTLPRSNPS
Chain of human LYN Proto-Oncogene, Src family Tyrosine Kinase (LynA), LYN (gene 4067) (P07948 whole entry, looked up): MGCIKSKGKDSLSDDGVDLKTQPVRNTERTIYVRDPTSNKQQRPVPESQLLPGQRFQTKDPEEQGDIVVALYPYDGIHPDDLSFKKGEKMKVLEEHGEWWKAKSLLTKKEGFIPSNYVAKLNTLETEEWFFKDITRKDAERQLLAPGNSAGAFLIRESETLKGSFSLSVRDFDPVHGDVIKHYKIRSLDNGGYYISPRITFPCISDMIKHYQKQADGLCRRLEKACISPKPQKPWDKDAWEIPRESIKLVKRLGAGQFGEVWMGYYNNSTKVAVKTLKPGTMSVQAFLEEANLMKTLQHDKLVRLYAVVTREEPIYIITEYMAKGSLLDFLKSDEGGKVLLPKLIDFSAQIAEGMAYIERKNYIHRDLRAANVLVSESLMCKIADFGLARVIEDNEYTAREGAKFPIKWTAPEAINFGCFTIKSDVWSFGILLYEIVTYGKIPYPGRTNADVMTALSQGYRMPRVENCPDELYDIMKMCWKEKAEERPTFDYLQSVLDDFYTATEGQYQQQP
Chain of human FYN Proto-Oncogene, Src family Tyrosine Kinase (Fyn), FYN (gene 2534) (P06241 whole entry, looked up): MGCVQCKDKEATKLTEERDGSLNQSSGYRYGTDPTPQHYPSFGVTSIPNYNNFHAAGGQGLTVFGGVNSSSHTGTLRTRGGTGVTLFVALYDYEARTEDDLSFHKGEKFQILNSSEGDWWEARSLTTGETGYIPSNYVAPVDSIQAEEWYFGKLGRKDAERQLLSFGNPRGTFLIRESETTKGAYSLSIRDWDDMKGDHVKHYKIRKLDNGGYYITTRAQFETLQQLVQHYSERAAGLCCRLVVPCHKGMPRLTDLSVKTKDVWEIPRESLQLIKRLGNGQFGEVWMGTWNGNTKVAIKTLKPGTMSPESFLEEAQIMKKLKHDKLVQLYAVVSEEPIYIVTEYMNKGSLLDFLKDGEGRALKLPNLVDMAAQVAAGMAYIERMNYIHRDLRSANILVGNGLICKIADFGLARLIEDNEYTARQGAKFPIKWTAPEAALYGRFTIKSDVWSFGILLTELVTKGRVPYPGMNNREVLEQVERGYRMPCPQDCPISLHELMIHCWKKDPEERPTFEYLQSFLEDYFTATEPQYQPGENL
Chain of Histone deacetylase 3 (Homo sapiens) (O15379 whole entry, looked up): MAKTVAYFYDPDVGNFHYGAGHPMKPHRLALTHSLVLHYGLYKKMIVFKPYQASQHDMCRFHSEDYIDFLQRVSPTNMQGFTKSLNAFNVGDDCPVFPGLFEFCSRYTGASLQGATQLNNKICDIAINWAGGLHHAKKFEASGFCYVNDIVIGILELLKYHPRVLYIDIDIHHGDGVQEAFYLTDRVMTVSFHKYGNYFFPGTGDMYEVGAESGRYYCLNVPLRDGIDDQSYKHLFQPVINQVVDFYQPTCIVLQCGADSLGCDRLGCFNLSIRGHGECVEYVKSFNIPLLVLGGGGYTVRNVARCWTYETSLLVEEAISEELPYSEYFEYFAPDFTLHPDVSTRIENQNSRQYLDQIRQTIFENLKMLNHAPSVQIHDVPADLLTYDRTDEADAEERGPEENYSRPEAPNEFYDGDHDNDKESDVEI

In the case of `CCCCc1ccccc1`, the molecule was classed as inactive in assay [1].
As for `CCOS(=O)(=O)OCC`, the molecule was classed as inactive in assay [2].
As to `O=P(Oc1ccccc1)(Oc1ccccc1)Oc1ccccc1`, the result in assay [3] and in assay [4] was inactive.
For `Cc1cccc(N)c1`, the result in assay [3] and in assay [5] was inactive.
As for `Cc1ccc(O)cc1C`, in assay [6], the molecule was called inactive.
For `CC(C)(C)OOC(C)(C)C`, the call in assay [6] and in assay [7] was inactive.
As for `Nc1cc2c3c(c1)C(c1ccccc1)=N[C@@H](NC(=O)c1cccnc1)C(=O)N3CC2`, in assay [7], the result was inactive.
